# Data: PubChem BioAssay AID1851 (National Center for Advancing Translational Sciences (NCATS), 2009)
# “And” between values parts separate entries of the source, which are not always exact repeats. Identical values can stand only once. Among all 16,000 compounds or so, about 2,600 (16%) were called active. Roughly 20% stayed inconclusive and do not appear here. The sample as a whole holds a higher share of actives than the screen did. Values without a mark were called inactive. Calls follow the shape of the dose curve; as a rule, active = well fitted curve in the direction sought with a large enough effect; inconclusive = small, poorly fitted or top-dose-only effect, or effect the other way; inactive = no such curve, though single readings can be large or run the other way.
# Target: Cytochrome P450 2D6 (Homo sapiens) (UniProt P10635)
# Assay: Cytochrome panel assay with activity outcomes
# Conditions: recombinant CYP, pro-luciferin dealkylation, luminescence, p450-cyp2d6; series mostly up to 57.1 µM; activity, negative = inhibition: at the top concentration
# % is scaled to controls: 0 for no effect and ±100 for the full control effect.
# Chain of Cytochrome P450 2D6 (Homo sapiens) (P10635 whole entry, looked up): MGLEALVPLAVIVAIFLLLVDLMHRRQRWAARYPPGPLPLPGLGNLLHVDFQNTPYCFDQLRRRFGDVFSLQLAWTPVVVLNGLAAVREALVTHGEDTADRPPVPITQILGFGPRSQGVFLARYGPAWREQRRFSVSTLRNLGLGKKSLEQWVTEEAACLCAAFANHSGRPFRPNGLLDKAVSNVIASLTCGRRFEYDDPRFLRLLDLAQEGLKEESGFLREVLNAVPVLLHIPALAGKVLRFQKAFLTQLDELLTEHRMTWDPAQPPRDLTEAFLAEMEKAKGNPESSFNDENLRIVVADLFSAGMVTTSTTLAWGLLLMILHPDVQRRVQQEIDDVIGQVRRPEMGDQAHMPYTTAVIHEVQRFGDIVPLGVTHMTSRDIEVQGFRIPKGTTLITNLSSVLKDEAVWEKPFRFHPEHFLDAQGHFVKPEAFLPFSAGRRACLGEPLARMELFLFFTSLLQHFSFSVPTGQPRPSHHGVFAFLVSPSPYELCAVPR
SMILES,"activity, negative = inhibition",AC50
c1ccc2c(c1)-c1ccccc1C2N1CC2CCC(CC2)C1,–,3.98 µM (active)
N[C@@H](CCCP(=O)(O)O)C(=O)O,5.98%,–
C[C@@H]1[C@@H]2Cc3ccc(O)cc3[C@@]1(C)CCN2CC1CC1,–,31.6 µM (active)
CC(=O)OCC1=C(C(=O)O)N2C(=O)[C@@H](N)[C@@H]2SC1,5.59% [at 25.6 µM],–
NCCSC(c1ccccc1)c1ccccc1,–,0.794 µM (active)
C=CCN1C(=O)NC(=O)/C(=C/c2cccn2C)C1=O,26.3%,–
CCCn1c(=O)c2[nH]c(C3CCCC3)nc2n(CCCOC(=O)c2ccc(S(=O)(=O)F)cc2)c1=O,-2.07%,–
NCCc1ccc(S(=O)(=O)O)cc1[N+](=O)[O-],-0.422% [at 11.4 µM],–
CC[C@@H](CO)Nc1nc(NCc2ccccc2)c2ncn(C(C)C)c2n1,–,31.6 µM (active)
COC(=O)[C@@H]1[C@@H]2C[C@H]3c4[nH]c5cc(OC)ccc5c4CCN3C[C@@H]2C[C@H](OC(=O)/C=C\c2cc(OC)c(OC)c(OC)c2)[C@H]1OC,-13.1% [at 25.6 µM],–
C[C@@H]1O[C@H](C[N+](C)(C)C)CS1,–,inactive
N[C@H](Cc1ccc(N(CCCl)CCCl)cc1)C(=O)O,-0.262%,–
C/C(=C\C=C/[C@@H](C)C(=O)O)[C@H]1CN[C@H](C(=O)O)[C@@H]1CC(=O)O,3.09%,–
CC[C@@]1(O)C(=O)OCc2c1cc1n(c2=O)Cc2cc3c(NC(=O)CN)cccc3nc2-1,3.66% [at 11.4 µM],–
c1ccc(N2CCCC3(CCNCC3)C2)nc1,–,10 µM (active)
C[N+](C)(C)[C@H](Cc1c[nH]c(=S)[nH]1)C(=O)O,-8.35% [at 11.4 µM],–
C=CCN1C(=O)c2ccccc2Sc2ccc(C(=O)N3CCC4(CC3)OCCO4)cc21,-5.85%,–
N[C@@H]1C=CC=C(C(=O)O)C1,1.21%,–
CC(C)c1ccc(C(c2c(O)c3ccccc3oc2=O)c2c(O)c3ccccc3oc2=O)cc1,2.43% [at 11.4 µM],–
CCn1c(O)c(C(c2ccccn2)c2c(O)n(CC)c(=S)[nH]c2=O)c(=O)[nH]c1=S,2.86%,–
COc1cc(OC)c(/C=C2/C(=O)Nc3ccccc32)c(OC)c1,2.82%,–
C[C@@]12C(=O)OC(=O)[C@@]1(C)[C@H]1CC[C@@H]2O1,-0.0372%,–
O=C1/C(=C\c2ccccc2)C[C@@]2(O)[C@H]3Cc4ccc(O)c5c4[C@@]2(CCN3CC2CC2)[C@@H]1O5,12.5%,–
Clc1cnc(Oc2ccc(Oc3ncc(Cl)cc3Cl)cc2)c(Cl)c1,-6.42%,–

SMILES,"activity, negative = inhibition",AC50
CN(C)CC/C=C1\c2ccccc2Sc2ccc(Cl)cc21,–,2.51 µM (active)
C[C@@H](Cc1ccccc1)NCCC(c1ccccc1)c1ccccc1,–,0.01 µM (active)
O=C(Oc1ccccc1)N1CCC2(CCCN(Cc3nccs3)C2)CC1,–,5.01 µM (active)
COC[C@H]1OC(=O)c2coc3c2[C@@]1(C)C1=C(C3=O)[C@H]2CCC(=O)[C@@]2(C)C[C@H]1OC(C)=O,-0.794%,–
O=C1N[C@@]2(CN3CCC2CC3)C(=O)N1CN(Cc1ccccc1)c1ccccc1,2.51% [at 11.4 µM],–
CN1C(=O)C(=Cc2ccc(N3CCCCC3)o2)C(=O)N(C)C1=S,–,inactive
CC(=O)[C@]1(O)CC[C@@H]2[C@H]3C[C@@H](C)C4=CC(=O)CC[C@@]4(C)[C@H]3[C@@H](O)C[C@]21C,1.26% [at 11.4 µM],–
CC(=O)c1ccc2c(c1)N(CCCN(C)C)c1ccccc1S2,–,2.51 µM (active)
O=C(CCN1CC2CCC(CC2)C1)c1cccs1,–,2 µM (active)
COc1ccc2cc1Oc1ccc(cc1)C[C@H]1c3cc(c(OC)cc3CCN1C)Oc1c(OC)c(OC)cc3c1[C@@H](C2)N(C)CC3,-16.9% [at 11.4 µM],–
COc1ccc2c3c1O[C@@H]1C(=O)CC[C@@]4(O)[C@@H](C2)N(CC2CC2)CC[C@]314,–,5.01 µM (active)
C=CCN1CCC2(C)c3cc(O)ccc3C[C@H]1[C@H]2C,–,7.94 µM (active) and 25.1 µM (active) and 631 nM (active)
C[C@@]12CC[C@H]3[C@@H](CCC4=CC(=O)CC[C@]43C)[C@H]1CC[C@H]2C(=O)CO,10.6% [at 25.6 µM],–
Fc1ccc(CCNCc2cccc(Cl)c2)cc1,–,0.794 µM (active)
C=C[C@@H]1CN2CC[C@H]1C[C@H]2[C@H](O)c1ccnc2ccccc12,–,3.98 µM (active)
N[C@@H](Cn1ccc(=O)n(Cc2ccc(C(=O)O)cc2)c1=O)C(=O)O,9.46%,–
COCCCN1Cc2ccccc2C1=N,–,12.6 µM (active)
O=C1CS[C@@H](c2ccccc2Cl)c2cc(Cl)ccc2N1,-15.3%,–
C[C@@]12CC[C@H](O)C[C@@H]1CC[C@H]1[C@H]2CC[C@@]2(C)[C@@H](C3=CC(=O)OC3)CC[C@]12O,-0.173% [at 25.6 µM],–
S=C(S)N1CCCC1,-6.69%,–
CC(=O)N1CC[N+](C)(C)CC1,-1.9%,–
CCCN(CCC)C(=O)Cc1c(-c2ccc(Cl)cc2)nc2c(Cl)cc(Cl)cn12,2.68%,–
OC1(c2ccc(F)cc2)CCNC1 (configuration not stated),-4.2%,–
